This is an account of results in PubChem BioAssay.

A short description of this experiment: JC-1 mitochondrial signal, unstimulated MM1S myeloma – cell-based, JC-1 fluorescence, 24 h, 100 nL compound, profiling panel (AID 1170). Further: test concentration not given here. The note with it: MM1S mitochondrial potential, higher = more signal.
With `COCCCNC(=O)[C@@]1(Sc2ccc(C)cc2)CC(=O)N(Cc2ccccc2)[C@@H]1c1ccc(CO)cc1I`, the z-score was -1.47.

Consider `COC(=O)[C@H](C)NC(=O)CCC1CC(OC(=O)NCCc2ccc(F)cc2)CC2(CCCC(COC(=O)NCC(c3ccccc3)c3ccccc3)O2)O1` (stereo partly specified), for which the z-score was -1.37.

As to `COc1ccccc1CN1C(=O)c2ccccc2[C@@H](C(=O)NCC(F)(F)F)[C@@H]1c1ccc(CO)cc1`, the z-score was -0.684. The result for `Cc1cc2c(c(=O)o1)[C@H](O)[C@H]1O[C@H]1C2=O` reads -1.12; that for `CCN(CC)c1ccc(N2CC=CC34O[C@@H]5/C=C\CCC(C)OC(=O)C5[C@H]3C(=O)N(CCCO)[C@@H]4C2=O)cc1` (stereo partly specified), 1.18; that for `O=C1O[C@@H](c2ccccc2)[C@@H](c2ccccc2)N2[C@@H](c3ccccc3OCCO)[C@]3(C(=O)Nc4ccc(C#CCCO)cc43)[C@@H](C(=O)O)[C@H]12`, -0.641. `COc1ccc([Si](C)(C)[C@@H]2[C@@H](CC(=O)N3CCC[C@H]3CO)O[C@]3(C(=O)N(Cc4cccc(N5CCC5=O)c4)c4ccccc43)[C@H]2C)cc1` yielded a z-score of -2.19.

The molecule `CC(C)(C)N1CC=CC23O[C@@H]4C=CCCOC(=O)C4[C@H]2C(=O)N(CCCCCO)[C@@H]3C1=O` (stereo partly specified) gave a z-score of -0.29. `COc1cccc([C@@H]2Oc3ccc(Br)cc3C(=O)[C@H]2O)c1`: the z-score is -1.31.

Consider `CO[C@H]1COC(=O)[C@@H]2CCCN2C(=O)CC=C[C@@H](C)[C@H](OC)COC(=O)CC=C[C@@H]1C`, for which the z-score came out at 1.16. `CC(CCN1CCc2nc(-c3ccccc3)c(-c3ccccc3)cc2C1)=NO[C@H](C)c1cn([C@@H]2COC[C@H]2O)nn1` gave a z-score of -0.381.
